Test results published in PubChem BioAssay AID488969 (Vanderbilt High Throughput Screening Facility, 2010).
In all, about 110,000 compounds were measured (“z-score”: median about -0.1, highest 2% from about 2 on). The entries come from a sample that favours the highest values as a whole. Activity calls are given as the source filed them.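 How the source made its calls: active means z-score in the third read window above 3 or below -3; inactive means the rest.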

biological target: Metabotropic glutamate receptor 8 (Rattus norvegicus) (UniProt P70579); test: mGluR8 Gi/Go-coupled signaling modulation – cell-based, rat, thallium flux, HTS, primary screen (AID 488969); conditions: HEK293 rat mGluR8, GIRK (G protein-gated inwardly rectifying potassium channel) thallium flux, FluoZin2; at 10 µM; stronger effect = higher value; submaximal glutamate (EC20) added with thallium
Sequence (P70579 whole entry, looked up): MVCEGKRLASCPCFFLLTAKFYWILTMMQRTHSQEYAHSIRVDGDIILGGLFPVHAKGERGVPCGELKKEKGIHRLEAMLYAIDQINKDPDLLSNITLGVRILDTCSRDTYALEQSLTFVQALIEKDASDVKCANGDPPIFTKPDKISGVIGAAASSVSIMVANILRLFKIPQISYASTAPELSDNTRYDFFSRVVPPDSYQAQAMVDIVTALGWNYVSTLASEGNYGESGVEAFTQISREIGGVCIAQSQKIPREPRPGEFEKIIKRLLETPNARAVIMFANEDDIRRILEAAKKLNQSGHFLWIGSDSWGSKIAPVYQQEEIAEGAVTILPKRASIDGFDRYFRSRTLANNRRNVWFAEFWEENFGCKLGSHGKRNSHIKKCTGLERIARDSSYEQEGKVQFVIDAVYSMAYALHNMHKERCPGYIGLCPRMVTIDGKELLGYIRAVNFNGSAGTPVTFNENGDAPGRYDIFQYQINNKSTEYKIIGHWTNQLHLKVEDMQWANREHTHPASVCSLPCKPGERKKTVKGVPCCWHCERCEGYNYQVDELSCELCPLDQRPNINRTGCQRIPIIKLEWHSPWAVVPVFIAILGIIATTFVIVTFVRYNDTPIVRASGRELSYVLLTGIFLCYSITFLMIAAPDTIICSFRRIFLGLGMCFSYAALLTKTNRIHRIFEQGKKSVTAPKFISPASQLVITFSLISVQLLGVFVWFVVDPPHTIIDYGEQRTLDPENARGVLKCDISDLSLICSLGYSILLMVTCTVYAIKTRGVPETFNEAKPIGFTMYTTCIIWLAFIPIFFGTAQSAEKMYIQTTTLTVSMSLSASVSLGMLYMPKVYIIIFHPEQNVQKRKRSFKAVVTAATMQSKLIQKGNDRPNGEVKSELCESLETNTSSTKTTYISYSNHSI

Point of comparison: `COc1ccc(NC(=O)c2cccnc2SC)cc1S(=O)(=O)N1CCCCC1`, z-score -0.467. Against it:
- CCOc1ccc(-c2nc(-c3ccc(OC)cc3)no2)cc1OCC — higher, 2.87
- COc1ccc(-c2noc(-c3ccc(Cl)cc3[N+](=O)[O-])n2)cc1OC — higher, -0.0457
- COc1ccc(-c2noc(-c3cc(C)cc(C)c3)n2)cc1OC — higher, 0.138
- CCOc1ccccc1-c1nc(-c2ccncc2)no1 — higher, 0.0712
- COc1ccc(-c2noc(-c3ccccc3Cl)n2)cc1OC — lower, -0.738
- CCOc1ccc(-c2noc(COC)n2)cc1OC — higher, -0.328
- CCOc1ccc(-c2nc(-c3ccccc3)no2)cc1OCC — higher, 1.62
- CCOc1nc(C)ccc1-c1noc(-c2ccncc2)n1 — higher, 0.775
- CCOc1ccc(-c2nc(-c3ccncc3)no2)cc1OCC — higher, 2.12
- CCOc1cc(-c2nc(-c3cc(OC)c(OC)c(OC)c3)no2)cc(OCC)c1OCC — higher, 0.87
- COC(=O)c1cc2sc(Cl)cc2n1Cc1nc(-c2cccc(C)c2)oc1C — higher, -0.256
- Cc1noc(C)c1CSCC(=O)NC1=NCCS1 — higher, -0.333
- O=C(Cn1c(=O)n(Cc2ccccc2)c(=O)c2ccccc21)NCc1ccco1 — lower, -1.05
- COc1c(Cl)cc(Cl)cc1C(=O)Nc1ccc(NC(=O)c2cccs2)cc1 — higher, 0.021
- CC1(C)CC(=O)C=C(NC2CCCCCCC2)C1 — higher, -0.289
- O=C(NCC1(c2ccccc2)CCCC1)c1ccc(Br)o1 — higher, -0.309
- O=C(Oc1cccc2c(OC(=O)N3CCCC3)cccc12)N1CCCC1 — higher, -0.117
- COC(=O)c1cccc(-n2c(C)cc(C=O)c2C)c1 — higher, -0.0226
- Fc1ccc(Cn2nnnc2CN2CCN(C3CCCCC3)CC2)cc1 — higher, 0.354
- COCCCn1ccc(O)c(Cc2ccc(F)cc2)c1=O — higher, -0.0433
- Cc1nn(-c2ccc3nnc(Br)n3n2)c(C)c1Br — lower, -0.48
- CCc1ccc2c(c1)/C(=C/C(=O)c1cccs1)C(=O)N2 — higher, -0.314
- CC(C)(C)c1ccc(-c2nc(-c3ccncc3)no2)cc1 — higher, -0.17
- CCc1ccc(-c2nc(-c3ccncc3)no2)cc1 — higher, 2.31
- CCOc1ccc(-c2nc(-c3cccnc3)no2)cc1OCC — higher, 0.841
- CCOc1ccc(-c2nnc(-c3cccnc3)o2)cc1OCC — higher, 0.0661
- c1ccc(-c2nc(-c3ccncc3)no2)cc1 — higher, -0.104
- CC(C)C(=O)NCCc1nc2ccccc2n1C — higher, 0.0935
- C=CCNC(=O)c1onc(CSc2ccccc2F)c1C(=O)O — higher, -0.015
- Cc1nc2ccccc2c(=O)n1/N=C/c1ccncc1 — higher, -0.171
- O=C(NCC(=O)N(CC1CCCO1)C(C(=O)NC1CCCCC1)c1ccc(F)cc1)c1ccco1 (centres undefined) — higher, 0.579
- Cc1ccccc1C1C(C#N)=C2NC(=O)c3c(sc4c3CCCCC4)N2C2=C1C(=O)CC(C)(C)C2 (centres undefined) — higher, 1.56
- CCCn1c(CCNC(=O)c2cccs2)nc2ccccc21 — lower, -0.594
- CN1CCN(Cc2cc(Cl)c3cccnc3c2OC(=O)c2cccs2)CC1 — higher, 0.273
- O=C(Oc1ccc(Cl)c2cccnc12)c1cccc([N+](=O)[O-])c1 — higher, 0.0891
- O=C(Oc1c(Cl)cc(Cl)c2cccnc12)c1cccs1 — higher, 2.7
- O=C(Oc1ccc(Cl)c2cccnc12)c1ccco1 — higher, 0.951
- O=C(Oc1c(Cl)cc(Cl)c2cccnc12)N1CCOCC1 — higher, -0.0144
- O=C(Oc1cccc2cccnc12)c1cccs1 — lower, -0.532
- Cc1ccc(C(=O)Oc2ccc(Cl)c3cccnc23)cc1[N+](=O)[O-] — higher, 0.387
- Cc1oc2c(C)c3oc(=O)c4c(c3cc2c1C)CCC4 — lower, -0.532
- COc1ccc(N(C(=O)Cn2nnc(-c3ccc(Cl)cc3)n2)C(C(=O)NCC2CCCO2)c2ccc(C)cc2)cc1 (centres undefined) — higher, -0.126
- O=C(COC(=O)Cn1cnc2ccccc2c1=O)Nc1ccc(Cl)c(C(F)(F)F)c1 — higher, -0.01
- CC(=O)Nc1ccc(S(=O)(=O)NNC(=O)c2ccc(C)cc2)cc1 — higher, -0.161
- CC(=O)N1CCC2(CC1)C(C#N)=C(N)OC1=C2C(=O)CC(C)(C)C1 — higher, 0.05
- COC(=O)c1c(NC(=O)C2COc3ccccc3O2)sc2c1CCN(Cc1ccccc1)C2 (centres undefined) — higher, 0.0786
- Cc1ccccc1-n1c(O)c(/C=N/N2CCCCC2c2cccnc2)c(=O)[nH]c1=O (centres undefined) — higher, -0.187
- CN(C)C(=S)Nn1c(-c2ccccc2)nc2ccccc2c1=O — higher, -0.411
- COc1cc(CNc2ccccc2SC)ccc1O — higher, 1.58
- N#Cc1ccc(N2CCc3ccccc3C2)c([N+](=O)[O-])c1 — higher, 0.175
- Cc1ccc(S(=O)(=O)NC(CC(C)C)C(=O)NCc2ccco2)cc1 (centres undefined) — higher, 0.0163
- COc1ccc(-c2nnnn2C)cc1S(=O)(=O)NCCc1ccccc1 — higher, 1.29
- O=C(Nc1ccccc1Br)C1CCC(=O)N1Cc1ccccc1Cl (centres undefined) — higher, 0.19
- Cc1nc2cc(-c3cccs3)[nH]n2c(=O)c1C — higher, -0.15
- COc1cc(OC)cc(-c2cc3nc(C)c(CCC(=O)O)c(=O)n3[nH]2)c1 — higher, 0.713
- COc1cc(-c2cc3nc(C)c(C)c(=O)n3[nH]2)cc(OC)c1OC — higher, 2.19
- COC(=O)C(O)(CC(=O)Nc1ccc(OC(F)(F)F)cc1)C(F)(F)F (centres undefined) — higher, -0.408
- C=CCn1c(SCC(=O)NC)nc2sc3c(c2c1=O)CCC3 — lower, -0.523
- O=c1[nH]c2sc3c(c2c(=O)n1Cc1ccccc1)CCC3 — higher, -0.117
- O=C(CCCN1C(=O)c2ccccc2C1=O)OC1CSCC1NC(=O)c1ccccc1 (centres undefined) — higher, -0.17
- O=C1CS/C(=N\c2ccccn2)N1C1CCCCC1 — higher, -0.393
- COc1cc(CC(=O)Nc2ccc3nc(C)sc3c2)cc(OC)c1OC — higher, -0.158
- Cc1cccc(CSc2ncc(CO)n2C)c1 — higher, 0.12
- COc1ccc(CCNC(=O)C2CCN(S(=O)(=O)c3ccc(OC)c(OC)c3)CC2)cc1 — higher, -0.362
- OCCCCCN=c1cc(-c2ccccc2)oc2ccc(Cl)cc12 — lower, -0.493
- OCCN=c1cc(-c2ccccc2)oc2ccc(Cl)cc12 — higher, 0.389
- O=C(CCn1nc(-c2ccccc2)ccc1=O)N1CCOCC1 — higher, 0.676
- CCc1ccccc1NC(=O)c1cc2sccc2n1C — higher, -0.142
- Cc1cccc(NC(=O)c2sccc2-n2cccc2)c1C — lower, -0.81
- COc1ccc(OC)c(C(=O)c2ccc(C(=O)Nc3cccc4ccccc34)cc2)c1 — higher, 0.682
- Cc1cccc(C)c1OCC(O)CN1CCC(CN2C(=O)c3cccc4cccc(c34)C2=O)CC1 (centres undefined) — higher, 2.99
- CCc1ccc(OCC(O)CN2CCC(CN3C(=O)c4cccc5cccc(c45)C3=O)CC2)cc1 (centres undefined) — lower, -0.57
- Cc1ccc(C)c(OCC(O)CN2CCC(CN3C(=O)c4cccc5cccc(c45)C3=O)CC2)c1 (centres undefined) — higher, -0.000796
- CN1CCN(S(=O)(=O)c2cccc(C(=O)Nc3nc(-c4ccccc4)cs3)c2)CC1 — lower, -0.528
- C(=N\n1cnnc1)/c1nc2ccccc2[nH]1 — higher, -0.217
- COC(=O)Cc1ccc(NC(=O)c2cccs2)cc1 — higher, 0.153
- COc1ccc(CN(C(=O)CO/N=C/c2ccccc2)c2ccccc2C(=O)O)cc1 — higher, -0.413
- O=C(O)CC(Cc1ccccc1)c1ccc2c(c1)OCO2 (centres undefined) — higher, 0.249
- COc1ccc(Nc2ncnc3ccccc23)c(OC)c1 — higher, -0.192
- C=CCNc1nc(N2CCCC2)nc2ccccc12 — higher, 2.37
- c1ccc2c(N3CCCCC3)nc(N3CCCC3)nc2c1 — higher, 0.2
- COc1ccc(Nc2nc(N3CCCC3)nc(N3CCCC3)n2)c(OC)c1 — higher, 0.55
- COc1ccc(Nc2nc(N3CCCCC3)nc3ccccc23)c(OC)c1 — higher, 2.6
- CC(Nc1nc(N2CCCCC2)nc2ccccc12)c1ccccc1 (centres undefined) — lower, -2.21
- NC(=O)c1cccnc1Sc1ccc(Cl)cc1 — higher, -0.431
- Cc1cccc(CC2CC(=O)N(c3ncccn3)C2=O)c1 (centres undefined) — lower, -0.533
- O=C(COc1ccc(Cl)cc1)Nc1c(-c2cccs2)nc2ccccn12 — higher, -0.182
- COc1cc(C2NC(=O)NC(C)=C2C(=O)NCc2ccccc2)c(Cl)cc1O (centres undefined) — higher, 0.0361
- CON(c1nc(N(C)C)nc(N(C)C)n1)S(=O)(=O)c1ccccc1Cl — lower, -0.678
- COc1cc(C)nc(N(C)S(=O)(=O)c2ccccc2Cl)n1 — higher, -0.0755
- CON(c1nc(Cl)nc(N(C)C)n1)S(=O)(=O)c1ccccc1Cl — higher, 2.79
- Nc1nc(SCc2ccccc2)[nH]c(=O)c1-c1ccccc1 — lower, -0.741
- Nc1[nH]c(=S)[nH]c(=O)c1-c1ccccc1 — higher, 2.2
- N#Cc1c(-c2ccccc2)[nH]c(=S)[nH]c1=O — lower, -0.744
- CN1/C(=C/C2CC(=O)N(c3ccc([N+](=O)[O-])cc3)C2=O)C(C)(C)c2ccccc21 (centres undefined) — higher, -0.329
- COC(=O)C(CC(C)C)NC(=O)c1ccc([N+](=O)[O-])cc1 (centres undefined) — higher, 2.03
- COC(=O)C(CC(C)C)NC(=O)c1ccc(F)cc1 (centres undefined) — higher, -0.19
- COC(=O)c1ccc(NC(CC(C)C)C(=O)OC)c([N+](=O)[O-])c1 (centres undefined) — higher, 1.05
- COC(=O)C(CC(C)C)NC(=O)c1ccc([N+](=O)[O-])c(C)c1 (centres undefined) — higher, 2.9
- Cc1cc(C(=O)NCC(=O)OCC(=O)N(C(C)C)C(C)C)ccc1[N+](=O)[O-] — higher, -0.0582
- CC(Cc1ccccc1)NC(=O)c1ccc([N+](=O)[O-])cc1 (centres undefined) — higher, -0.0984
- COc1ccc(C2/C(=C(/O)c3ccccc3)C(=O)C(=O)N2CO)cc1 (centres undefined) — higher, 0.305
- Cc1ccc(/C=C2/CCc3c([nH]c4ccccc34)C2=O)cc1 — higher, 0.107
- O=c1cc(CO)occ1OCc1cccc(C(F)(F)F)c1 — higher, 0.0103
- O=C(Oc1ccc(N2C(=O)CCC2=O)cc1)c1ccco1 — higher, -0.374

With `COc1ccc(-c2noc(-c3cc(Cl)ccc3Cl)n2)cc1OC` the z-score was 3.41 (active).
With `CCOc1ccc(-c2nc(-c3ccc(OC)c(OC)c3)no2)cc1OCC` the z-score was 4.75 (active).
With `CCOc1cc(-c2noc(-c3cccnc3)n2)ccc1OC` the z-score was 3.79 (active).
In the case of `O=C(Oc1c(Cl)cc(Cl)c2cccnc12)c1cccc([N+](=O)[O-])c1`, the z-score is reported as 9.18 (active).
With `O=C(Oc1c(Cl)cc(Cl)c2cccnc12)c1ccco1` the z-score was 3.13 (active).
In the case of `C=CCn1c(=S)[nH]c2sc3c(c2c1=O)CCC3`, the z-score is reported as 10.9 (active).
With `OCCCN=c1cc(-c2ccccc2)oc2ccc(Cl)cc12` the z-score was 3.32 (active).
For `CCn1c(NC(=O)Nc2cccc(C)c2C)cc2sccc21`, the z-score was 3.12 (active).
